Among the data in ChEMBL document CHEMBL1157539, “Thousands of chemical starting points for antimalarial lead identification” (Nature, 2010) are Inhibition values, retold here.

The assay has as its system Plasmodium falciparum. Description: GSK_TCMDC: Inhibition of Plasmodium falciparum Dd2 in whole red blood cells, using parasite LDH activity as an index of growth. Test compounds present at 2uM. Type of assay: functional.
Turning to `COc1ccc(NC(=O)c2ccc(-c3ccc(-c4cccnc4)cc3)c(C)c2)cc1OCCN(C)C.Cl`, the Inhibition is on record as 73%.
`O=C(O)C(F)(F)F.O=[N+]([O-])c1cccc(CNCC2CCN(Cc3ccc(-c4ccccc4)cc3)CC2)c1`: the Inhibition stood at 91%.
For `COc1cc(C(=O)NC2CCN(Cc3ccccc3)CC2)ccc1-c1nc2cc(Cl)c(Cl)cc2[nH]1` the value was 100%.
For `CC(C)C1CCc2nc(N)nc(N)c2C1.Cl` (configuration not stated) the value was 0%.
The result for `Cc1cccc(CNc2nccc3[nH]c4ccccc4c23)c1.O=C(O)C(F)(F)F` reads 51%; that for `NCCCNc1nc(Nc2cccc(C(N)=O)c2)c2c(=O)[nH]ccc2n1.O=C(O)C(F)(F)F`, 49%.
In turn, `CC(=O)N[C@H](C(=O)Nc1cccc(-c2ccc(-c3nc4cccc(C)c4[nH]3)s2)c1)C(C)C` yielded an Inhibition of 29%.
For `Cc1cc(NC(=O)NCCN2CCC(NC(=O)c3ccc(C(F)(F)F)cc3)CC2)c2ccccc2n1.O=C(O)C(F)(F)F` the value was 75%.
The result for `Cc1nnsc1C(=O)Nc1ccc(-c2ccc(-c3nc4ccccc4[nH]3)s2)cc1` reads 38%; that for `O=C(Nc1ccc(-c2cccc(-c3nc4cc(C(F)(F)F)ccc4[nH]3)c2)cc1)c1cccnc1`, 24%; that for `CN1CCC(NCc2cccc(-c3ccc(S(=O)(=O)NCCc4ccccn4)cc3)c2)CC1.O=C(O)C(F)(F)F`, 1%.
For `CCC(C)CN1CCN(c2ccc(NC(=O)c3cccs3)cc2)C(C)C1.O=C(O)C(F)(F)F` (configuration not stated) the value was 95%; for `O=C(CC(=O)Nc1cc(Cl)cc(Cl)c1)Nc1cc(Cl)cc(Cl)c1`, 96%; for `COc1ccc(C(=O)Nc2ccc3nc(N4CCCCC4)cc(C)c3c2)cc1[N+](=O)[O-]`, 7%.
For the molecule `CCN(CC)CCN(Cc1ccc(-c2ccc(C(F)(F)F)cc2)cc1)C(=O)c1ccc(-c2ccc(NC(=O)OC)cc2C)cc1`, the Inhibition came out at 42%.
`O=C(O)C(F)(F)F.O=C1CCCN1CCCNCc1ccc(-c2cccc(-c3nc4cc(F)ccc4[nH]3)c2)cc1` gave an Inhibition of 8%.
The result for `O=C(/C=C/c1cccc2ccccc12)NCCCCCN1CCC(c2c[nH]c3ccccc23)CC1` reads 6%.
For `CCN(CC)CCN(Cc1ccc(-c2ccc(C(F)(F)F)cc2)cc1)C(=O)Cn1c(SCc2ccc(F)cc2)nc(=O)c2sccc21.O=C(O)C(O)C(O)C(=O)O` the value was 65%; for `COc1cc(NC(=O)c2sc(-c3ccc(Cl)cc3)cc2NC(=O)c2cccnc2)ccc1OCCN1CCCC1`, 77%.
The result for `O=C(Nc1cc(F)cc(F)c1)N1CCOC(CCN2CCC(c3ccccc3)CC2)(c2ccc(Cl)c(Cl)c2)C1` (configuration not stated) reads 69%; that for `OC(CN1CCN(C2CCCCC2)CC1)Cn1c2ccccc2c2cc(Br)ccc21` (configuration not stated), 89%.
As to `CCCCCN1CCC(NS(=O)(=O)c2cccc(C(=O)Nc3ccc(C(F)(F)F)cc3)c2)C1.O=C(O)C(F)(F)F` (configuration not stated), the Inhibition is given as 5%.
Regarding `O=C(c1ccc(-c2ccc(-c3nc4cc(C(F)(F)F)ccc4[nH]3)s2)cc1)N1CCCCC1CN1CCC(O)C1` (configuration not stated), the Inhibition turned out to be 80%.
For `Cc1ccc(Nc2nc(N)c3ccccc3n2)cc1.Cl` the value was 12%; for `COc1ccc2nccc([C@@H](O)CN3CCC(NCC(=O)Nc4cc(F)cc(F)c4)CC3)c2n1.O=C(O)C(=O)O`, 28%.
For `CC1CCC(NCc2c(O)ccc3ccccc23)CC1.Cl` (configuration not stated) the value was 77%; for `Cc1ccc(N(CCC(=N)N)Cc2ccccc2)cc1.Cl`, 95%.
`Cc1cccc(-c2nc3[nH]c(=O)cc(NC(=O)C(C)C)n3n2)c1` showed an Inhibition of 93%.
For `O=C(Nc1ccc(F)c(C(F)(F)F)c1)N[C@H]1CCN(CCCCCNC(=O)C2CC2c2ccc(Cl)c(Cl)c2)C1` (some centres not stated), the Inhibition worked out at 0%.
For `Nc1ncnc2cc(-c3cccc(S(N)(=O)=O)c3)sc12` the value was 99%.
The result for `CCCCCCN1CCCN(Cc2ccc(C(=O)Nc3ccc(C(C)C)cc3)cc2)CC1.O=C(O)C(F)(F)F` reads 50%; that for `COc1ccc(N2C(N)=NC(N)=NC2(C)C)cc1OC.Cl`, 0%.
For `CCOc1ccc(NC(=O)c2ccc(CN3CCCN(Cc4cccc(O)c4)CC3)cc2)cc1.O=C(O)C(F)(F)F`, the Inhibition is given as 9%.
The result for `CCOc1ccc2[nH]c(C)cc(=NN=Cc3ccc(Cl)cc3)c2c1` reads 100%; that for `COc1cc2nc(NCCn3cccn3)nc(NCCc3ccccc3)c2cc1OC`, 100%.
The result for `COc1ccc(-c2cccc(NC(=O)c3cccc(Cl)c3)c2)cc1CN1CCCN(C)CC1.O=C(O)C(F)(F)F` reads 99%; that for `Cc1ccccc1-c1nc2c(CN3CCC(O)(c4ccccc4)CC3)c(O)ccc2[nH]1`, 61%.

In general, Inhibition refers to the relative decrease from the control value, in per cent.
